From PubChem BioAssay AID1466 (National Center for Advancing Translational Sciences (NCATS), 2008) come the findings set out here.

Among all 200,000 compounds or so, about 10 (0.005%) were called active. Entries that show only a call come without a potency. Roughly 8% stayed inconclusive and do not appear here. The sample holds actives, similar compounds and a random draw of the others, so the mix is not that of the screen. Calls follow the shape of the dose curve; as a rule, active = well fitted inhibition curve with a large enough effect; inconclusive = small, poorly fitted or top-dose-only effect, or effect the other way, or another doubt; inactive = no such curve, though single readings can be large or run the other way.
Potency is read from the fitted curve at half-maximal effect.

For this test, the target named is Lysosomal alpha-glucosidase (Homo sapiens) (UniProt P10253). The test can be described thus: qHTS Assay for Inhibitors of Human alpha-Glucosidase as a Potential Chaperone Treatment of Pompe Disease. The following applies: purified human GAA, 4-MU-alpha-glucoside fluorescence; series mostly up to 76.9 µM. From the text:
NIH Chemical Genomics Center [NCGC] NIH Molecular Libraries Probe Production centers Network [MLPCN] MLPCN Grant: 1R03MH084841-01 Assay Submitter (PI): Wei Zheng NCGC Assay Overview: Alpha-glucosidase is responsible for hydrolysis of terminal, non-reducing 1,4-linked alpha-D-glucose residues with release of alpha-D-glucose. It is a lysosomal hydrolase that is required for the degradation of a small percentage (1-3%) of cellular glycogen in human. Deficiency of this enzyme results in glycogen-storage disease type II (GSDII), also referred to as Pompe disease, an autosomal recessive disorder. Structurally normal glycogen is accumulated in lysosomes and cytoplasm in affected patients, primarily in muscle tissues. Excessive glycogen storage within lysosomes may interrupt normal functioning of other organelles and leads to cellular injury. In turn, this leads to enlargement and dysfunction of the entire organ involved (eg, cardiomyopathy and muscle weakness). It has reported that the improper folding and trafficking of alpha-glucosidase resulting from the genetic mutations may account for a significant number of Pompe patients. […] We optimized this alpha-glucosidase assay in 1536-well plate format for identifying the novel small molecule inhibitors with the structures other than the sugar analogs in order to develop the new pharmacological chaperones.
NCGC Assay Protocol Summary: This is a fluorogenic enzyme assay with 4-methylumbelliferyl-alpha-D-[…] as the substrate and human alpha-glucosidase as the enzyme preparation. Upon the hydrolysis of this fluorogenic substrate, the resulting product, 1. 4-methyllumbelliferone, can be excited at 365 nm and emits at 440 nm which can be detected by a standard fluorescence plate reader. Data were normalized to the controls for basal activity (without enzyme) and 100% activity (with enzyme). In the AC50 values were determined from concentration-response data modeled with the standard Hill equation. Assay buffer: 50 mM citric acid (titrated with potassium phosphate to pH 5.0), 0.005% Tween-20, pH 5.0. (pH 5.0 is an optimal condition for this enzyme assay) 1536-well assay protocol for the human alpha-glucosidase: (1) Add 2 ul/well of enzyme (4 nM final) (2) Add 23 nL compounds in DMSO solution. The final titration was 0.7 nM to 77 uM. (3) Add 1 ul of substrate (400 uM final) (4) Incubate at room temperature for 20 min. (5) Add 2 ul stop solution (1M NaOH and 1M Glycine mixture, pH 10) (6) Detect the assay plate in a ViewLux plate reader (PerkinElmer) with Ex=365 nm and Em=440nm. Keywords: Alpha-glucosidase, Pompe Disease, pharmacological chaperone, chaperone therapy, high throughput screening, alpha-glucosidase inhibitor, MLSMR, MLSCN, NIH Roadmap, qHTS and NCGC
(In qHTS, concentration-response curves come from the screen itself.)
On to `Cc1cc(/C=C2/C(=O)NC(=O)N(Cc3ccco3)C2=O)c(C)n1-c1ccc(C(=O)O)cc1`, for which the Potency is 31.6 µM (active).

For the compound `CCN1CC2C3CCC(C)(O3)C2C1` (stereo not given), the Potency entry is “inactive”.

For the compound `CCOP(=O)(OCC)C(NC(=O)c1ccc(OC)cc1)C(Cl)(Cl)Cl` (stereo not given), the Potency entry is “inactive”.

`Cc1c(C(=O)O)cccc1-n1c(C)cc(/C=C2\C(=O)NC(=O)N(c3ccc4c(c3)OCO4)C2=O)c1C`: the Potency entry was “inactive”.

Consider `Cc1ccc(-n2c(C)cc(/C=C3\C(=O)NC(=O)N(C)C3=O)c2C)cc1C`, for which the Potency result is “inactive”.
